Data as given in PubChem BioAssay AID448 (National Center for Advancing Translational Sciences (NCATS), 2006).
“And” between values parts separate entries of the source, which are not always exact repeats. Equal values may be shown once. In all, about 65,000 compounds went through this assay and about 45 (0.07%) were called active. Only a sample is shown. A number with no mark means an inactive call. The call rests on the fitted dose curve.

The molecules below were run on Schistosoma mansoni peroxiredoxin 2 (Prx2) (assay: Schistosoma Mansoni Peroxiredoxins (Prx2)). Details: S. mansoni Prx2 activity coupled to TGR/GSH (TGR is thioredoxin glutathione reductase), NADPH fluorescence loss, qHTS.
Excerpt: NIH Molecular Libraries Screening Centers Network [MLSCN]
NIH Chemical Genomics Center [NCGC]
David Williams [Illinois State University]
Schistosoma mansoni, a causative agent of schistosomiasis, resides in the bloodstream of their host up to 30 years without being eliminated by the host immune attack. One proposed survival mechanism is the production of an antioxidant "firewall" that neutralizes the oxidative assault of the host's immune attack. Schistosoma mansoni peroxiredoxins (Prx) are important parasite antioxidant proteins that play a crucial role in redox balance mechanisms. […] First, the proteins are essential for the parasite survival. […] Third, the protein(s) is amenable for study at the molecular level and can be produced in bacteria in large quantities, in soluble and active form. Inhibition of Prx activity was screened in a coupled-enzyme format with reducing equivalents being transferred from NADPH to […] intermediate via thioredoxin/glutathione reductase (TGR)-catalyzed reaction, then from thioredoxin to hydrogen peroxide via Prx-catalyzed electron transfer. A decrease in the fluorescence intensity of NADPH was used to measure the enzyme activity. Purified S. mansoni TGR and Prx were provided by Professor David L. Williams, Illinois State University.
NCGC Assay Protocol Summary:
100 mM phosphate buffer, pH 7.4, 10 mM EDTA, 0.01% Tween-20.
100 uM NADPH/25 nM TGR/700 uM GSH/50 nM Prx2 mixture in columns 1, 2, 5-48. Titration of control potassium antimonyl tartrate (PAT, from 1 mM, then 1:5) pin-transferred to lower half of column 2. Column 1 and upper half of column 2 are neutral (100% activity).
Three uL of reagents were dispensed to 1536-well Greiner black plates. Compounds and controls (20 nL) were transferred via Kalypsys PinTool. The plates were incubated for 15 min at room temperature, and then a 1 uL aliquot of 400 uM NADPH/700 uM GSH was added, immediately followed by a 1uL aliquot of 2.5 mM H2O2 (to start the reaction). The plate was transferred to ViewLux (Perkin-Elmer) High-throughput CCD imager where kinetic measurements (every 30 sec, for a total of 8 min) of NADPH fluorescence were taken using 365 nm excitation/450 nm emission filter set. During dispense, enzyme-containing reagent bottles were kept submerged into 4 deg C water bath to minimize degradation.
Keywords: NIH Roadmap, MLSCN, MLI, MLSMR, David Williams, Peroxyredoxin, Schistosoma mansoni, prx2, prx, , qHTS, NCGC
Potency means the concentration at half of the fitted maximal effect.

Row | Compound | Potency
1 | COc1ccccc1-c1nc(NCCNC(C)=O)c2ccccc2n1 | > 57 µM
2 | O=C(c1cccc(F)c1)N1CCC2(CCCN(Cc3ccncc3)C2)CC1 | > 57 µM
3 | O=c1cc(-c2ccccc2)[nH]c2nc(Cl)ccc12 | > 57 µM
4 | O=c1cc(-c2ccc(O)c(O)c2)oc2cccc(O)c12 | > 57 µM
5 | CC(C)C[C@@H](CC(=O)N[C@@H](CCC(=O)O)CC(=O)O)NC(=O)[C@@H]1CCCC[C@H]1NC(=O)C[C@@H](NC(=O)C[C@H](Cc1c[nH]c2ccccc12)NC(=O)[C@@H]1CCCC[C@H]1N)C(C)C | > 57 µM
6 | C[N+]1(CCN=C=NC2CCCCC2)CCOCC1 | > 57 µM
7 | O=C(c1cc(C(F)(F)F)cc(C(F)(F)F)c1)N1CCC2(CC1)CN(c1ccncc1)C2 | > 57 µM
8 | O=C(c1csnn1)N1CCC[C@@]2(CCN(Cc3nccs3)C2)C1 | > 57 µM
9 | COC(=O)[C@@]1(Cc2ccc(F)cc2)[C@H]2c3cc(C(=O)N4CCCC4)n(Cc4ccc(OC(F)(F)F)cc4)c3C[C@H]2CN1C(=O)c1ccccc1 | > 57 µM
10 | CC[C@]1(C)CC(=O)NC1=O | > 57 µM
11 | Cn1cc(-c2nc3cnc(N4CCNCC4)nc3n(CCC#N)c2=O)c2ccccc21 | > 57 µM
12 | O=C(O)c1ccc(C(=O)c2ccccc2C(=O)O)cc1C(=O)O | > 57 µM
13 | O=C1c2ccccc2C(=O)N1CCCSc1ccccc1 | > 57 µM
14 | O=C(O)COc1c(Cl)cc(Cl)c2cccnc12 | > 57 µM
15 | COc1cccc(Cn2c(=O)c(-c3cc(F)cc(F)c3)nc3cnc(OC)nc32)c1 | > 57 µM
16 | CCC[C@@H]1C[C@@]1(CCC)C(NC(=O)c1ccc(-c2ccccc2)cc1)c1cccc(Cl)c1 (some centres undefined) | > 57 µM
17 | COc1cccc(-c2nc(Nc3ccncc3)c3ccccc3n2)c1 | > 57 µM
18 | Clc1ccc(C(c2ccc(Cl)cc2)n2cc[n+](C[C@@H](OCc3ccc(Cl)cc3Cl)c3ccc(Cl)cc3Cl)c2)cc1 | > 57 µM
19 | CC(=O)N1CCC2(CC1)CCN(c1ccncc1)CC2 | > 57 µM
20 | CCOc1ccc(N=NS(=O)(=O)O)cc1 | > 57 µM
21 | NCCNCC1CCNCC1 | > 57 µM
22 | CN(C)c1cc2c(Nc3ccc4c(cnn4Cc4ccccc4)c3)ncnc2cn1 | > 57 µM
23 | C[C@@H]1CC[C@H]2[C@H](C)[C@H]3[C@H](C[C@H]4[C@@H]5CC=C6C[C@@H](O)CC[C@@]6(C)[C@@H]5C[C@@H](O)[C@]34C)N2C1 | > 57 µM

Row | Compound | Potency
24 | CCNc1ncc2nc(CCc3ccccc3)c(=O)n(-c3ccc(OC)cc3)c2n1 | > 57 µM
25 | Oc1c(Br)cc(CN(Cc2cc(Br)c(O)c(Br)c2)C2CCCCC2)cc1Br | > 57 µM
26 | COc1ccc(-n2c(=O)c(C)nc3cnc(N4CCOCC4)nc32)cc1 | > 57 µM
27 | C[C@@H](N)[C@@H](C)Cc1ccccc1 | > 57 µM
28 | CN1CCN2c3ccccc3Cc3ccccc3[C@@H]2C1 | > 57 µM
29 | CNc1nc(-c2ccccc2OC)nc2ccccc12 | > 57 µM
30 | O=C(Nc1ccccc1)N[C@H]1C[C@H](C(=O)O)Nc2cc(Cl)cc(Cl)c21 | > 57 µM
31 | COc1ccc(C(=O)N/N=C2/C(=O)c3c(C)cc(C)cc3CC2(C)C)cc1 | > 57 µM
32 | N#Cc1cc2[nH]c(=O)c(=O)[nH]c2cc1[N+](=O)[O-] | > 25.6 µM
33 | c1cncc(CNc2ccnc(-c3ccc4c(c3)OCO4)n2)c1 | > 57 µM
34 | O=C(c1csnn1)N1CCC2(CCN(Cc3nccs3)CC2)CC1 | > 57 µM
35 | COCCNc1ncnc2ccc(-c3ccccc3CN(C)C)cc12 | > 57 µM
36 | O=c1c(-c2ccc(F)cc2)nc2cnc(N3CCOCC3)nc2n1-c1ccccc1 | > 11.4 µM
37 | CC(=O)/C(=N\N=C(N)N)c1ccccc1 | > 57 µM
38 | COCCn1c(=O)c(-c2ccccc2)nc2cnc(N3CCOCC3)nc21 | > 57 µM
39 | CN(C)c1ncc2nc(-c3ccc(F)cc3)c(=O)n(Cc3ccc(F)cc3)c2n1 | > 57 µM
40 | O=C1NC(=O)[C@@](Cc2ccccc2)(c2cccnc2)N1 | > 57 µM
41 | N#Cc1cccc(-c2ccc3ncnc(NCc4cccs4)c3c2)c1 | > 57 µM
42 | O=C(Oc1ccc2c(c1)CN(Cc1ccccc1)CO2)c1ccccc1 | > 57 µM
43 | O=C(O)c1nn(-c2ccc(Cl)cc2)c2c1C(=O)c1ccccc1C2=O | > 57 µM
44 | O=C(O)c1c(Br)c(Br)c(Br)c(Br)c1C1c2ccc(O)cc2Oc2cc(O)ccc21 | > 57 µM
45 | c1ccc2c(Nc3ccncc3)nc(-c3ccc4c(c3)OCO4)nc2c1 | > 57 µM
46 | CCON=C1C(C)(C)C(C)(C)C(C)(C)C1(C)C | > 57 µM

Row | Compound | Potency
47 | Cc1ccc(-c2nn(CC(C)(C)C)c3ncnc(N)c23)cc1 | > 57 µM
48 | CN/C(=C\[N+](=O)[O-])NCCSCc1csc(CN(C)C)n1 | > 57 µM
49 | c1ccc2nc(C3=NCCN3)cnc2c1 | > 57 µM
50 | Cc1[nH]c(N)nc(=S)c1CCCNc1ccccc1 | > 57 µM
51 | COc1ncc2nc(-c3ccc(Cl)cc3)c(=O)n(C)c2n1 | > 57 µM
52 | CCNc1ncc2ncc(=O)n(CCc3ccccc3)c2n1 | > 57 µM
53 | COc1ccccc1-c1cc(NCc2cccs2)ncn1 | > 57 µM
54 | O=C(c1csnn1)N1CCC2(CC1)CN(c1ncccn1)C2 | > 57 µM
55 | COCCn1c(=O)c(-c2cccc(F)c2)nc2cncnc21 | > 57 µM
56 | Cc1c2c(nc3ccccc13)-c1cccc(=O)n1C2 | > 57 µM
57 | O=C(c1ccco1)N1CCC[C@@]2(CCN(c3ccccc3)C2)C1 | > 57 µM
58 | COc1ccc(C(=O)N2CCC3(CC2)CCN(c2ccccn2)CC3)cc1 | > 57 µM
59 | CN(C)CC/C=C1\c2ccccc2CSc2ccccc21 | > 57 µM
60 | COc1ccccc1CNc1ncnc2ccc(-c3ccc4c(c3)OCO4)cc12 | > 57 µM
61 | CC(C)NC(=O)N1CCC2(CC1)CCN(C(=O)c1cccn1C)CC2 | > 57 µM
62 | COc1ccccc1CNc1ccnc(-c2c(C)noc2C)n1 | > 57 µM
63 | O=C(c1cnccn1)N1CCC[C@@]2(CCN(Cc3ccncc3)C2)C1 | > 57 µM
64 | COc1ccccc1N1CCN(CCN2C(=O)c3ccccc3C(C)(C)C2=O)CC1 | > 57 µM
65 | COC(=O)N1CCC2(CCCN(Cc3ccccc3OC)C2)CC1 | > 57 µM
66 | N#C/C(=C\c1ccc(O)c(O)c1)C(=O)NCc1ccccc1 | > 57 µM and > 11.4 µM
67 | COc1ccc(Oc2ncc3nc(-c4ccc(F)cc4)c(=O)n(C)c3n2)cc1 | > 57 µM
68 | O=C(c1csnn1)N1CCC[C@@]2(CCN(c3cccc(-c4ccccc4)c3)C2)C1 | > 57 µM
69 | Clc1ccc(C=Nc2ccc3c(c2)Cc2ccccc2-3)c(Cl)c1 | > 57 µM

Row | Compound | Potency
70 | CC(=O)N1CCC2(CCCN(c3ncccn3)C2)CC1 | > 57 µM
71 | Cc1ccc(S(=O)(=O)NC(=O)NN2C[C@H]3CCC[C@@H]3C2)cc1 | > 57 µM
72 | COc1ccc2[nH]cc(CCNc3ncnc4ccc(-c5ccc(C(=O)N(C)C)cc5)cc34)c2c1 | > 57 µM
73 | N#C/C(=C\c1ccc(O)c(O)c1)C(N)=O | > 57 µM
74 | COC(=O)[C@@]1(Cc2ccc(F)cc2)[C@H]2c3cc(C(=O)N(C)C)n(CCc4c[nH]c5ccc(OC)cc45)c3C[C@H]2CN1C(=O)c1ccccc1 | > 57 µM
75 | CNc1ncnc2ccc(-c3cccc(NS(C)(=O)=O)c3)cc12 | > 57 µM
76 | Nc1ccc2[nH]cc(CCC(=O)O)c2c1 | > 57 µM
77 | O=c1c(-c2ccc(F)c(F)c2)nc2cncnc2n1-c1ccccc1 | > 57 µM
78 | COCCn1c(=O)c(-c2cccs2)nc2cnc(N3CCN(C)CC3)nc21 | > 57 µM
79 | O=C(O)c1nccnc1C(=O)Nc1ccc(Br)cn1 | > 57 µM
80 | Cc1nc2cnc(N3CCN(C)CC3)nc2n(CCC#N)c1=O | > 57 µM
81 | COc1ccccc1N1CCN(C[C@@H]2CN3C(=O)N(C)c4ccccc4C3=N2)CC1 | > 57 µM
82 | COC(=O)[C@@]1(Cc2ccc(OC)cc2)[C@H]2c3cc(C(=O)N4CCCC4)n(Cc4ccc(C(F)(F)F)nc4)c3C[C@H]2CN1C(=O)c1ccccc1 | > 57 µM
83 | CN(C)C(=O)c1ccc(-c2cncnc2Nc2ccccc2)cc1 | > 57 µM
84 | NC(=O)c1ccc(OC[C@H](O)CN2CC=C(c3ccc(F)cc3)CC2)cc1 | > 57 µM
85 | COc1ccc2c(=O)cc(-c3ccccc3)oc2c1O | > 57 µM
86 | NCCCNCCCCN(CCCN)/[N+]([O-])=N/O | > 57 µM
87 | OCCN1CCN(CC/C=C2\c3ccccc3Sc3ccc(C(F)(F)F)cc32)CC1 | > 57 µM
88 | COCCn1c(=O)c(-c2cc(F)cc(F)c2)nc2cncnc21 | > 11.4 µM
89 | Cc1c(S(=O)(=O)O)ccc(N=Nc2c(O)c(C(=O)O)cc3ccccc23)c1Cl | > 57 µM
